This is an account of results in PubChem BioAssay (NCI).

“And” between values parts separate entries of the source, which are not always exact repeats. Equal values may be shown once. The panel holds about 83,000 compounds, 20% with a hit somewhere; the sample as a whole holds those more often.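 In brief: 96-well plates, 48 h treatment, single concentration, percent growth endpoint.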 A number with no mark means an inactive call. The source made the active and inactive calls. How the source made its calls: active means growth percent below 10; inactive means the rest.

Experiment in all cases: NCI-60 one-dose screen, 48 h (100 = growth as untreated, 0 = no growth, -100 = all killed)
Common to all, as to settings: 10 µM unless noted

In assay [1] the test system is HCT-15 colon.
Assay [2] has as its system HT29 colon.
The test system of assay [3] is SNB-75 CNS.
In assay [4] the test system is SNB-19 CNS.
The subject of assay [5] is U251 CNS.
Assay [6] relates to PC-3 prostate.
Assay [7] deals with UACC-62 melanoma.
Assay [8] concerns LOX IMVI melanoma.
For assay [9], the system named is SK-MEL-2 melanoma.
The test system of assay [10] is EKVX NSCLC.
For assay [11], the system named is UO-31 renal.
Assay [12] has as its system TK-10 renal.
The test system of assay [13] is ACHN renal.
Assay [14] has as its system CAKI-1 renal.
Assay [15] relates to A498 renal.
The test system of assay [16] is CCRF-CEM leukemia.
The test system of assay [17] is MOLT-4 leukemia.
In assay [18] the test system is SK-MEL-5 melanoma.
Assay [19] concerns SK-MEL-28 melanoma.
Assay [20] deals with SN12C renal.

`C=C(Cl)C(=NC(C)(C)C)Nc1ccccc1C`: the growth is 101% in assay [1]; 37.6% in [2]; 85.7% in [3]; 95.3% in [4]; 83.9% in assay [5]; 77.3% in assay [6]. Also, the growth was 59.7% in [7]; 81.1% in assay [8]; 139% in [9]; 90.4% in assay [10]; 80.7% in assay [11]; 106% in assay [12]. Also, the growth is 91% in [13]; 104% in assay [14]; 105% in [15]; 98.1% in assay [16]; 72.2% in assay [17].

Turning to `CCN(CC)CC(C)(C)C(=O)/C=C/c1ccc(Cl)c(Cl)c1`, the growth was -34% (active) in assay [1]; -47.4% (active) in assay [2]; 30% in [3]; -45.8% (active) in assay [5]; -33.8% (active) in [6]; 0.295% (active) in assay [18]. Further, the growth was -56.2% (active) in assay [7]; -82.4% (active) in [8]; -35.5% (active) in assay [19]; -33.2% (active) in [9]; 28.2% in assay [10]; -43.8% (active) in [20]. For the same compound, the growth in [11] is -72% (active); in [12], -34.7% (active); in assay [13], -42.8% (active); in [14] it was -32.3% (active); in [15], -24.3% (active); in assay [16], 5.91% (active). Also, the growth in [17] is 2.21% (active).

Consider `O=C(O)C1C2CC3C(OC(=O)C31)C2Br` (stereo not drawn), for which the growth in assay [1] is 97.3% and 101%; in assay [2], 84.9% and 105%; in assay [3], 106% and 80.7%; in assay [5] it was 92.3% and 91.1%; in [18], 103% and 93.2%; in assay [7], 93.5% and 107%. Besides, the growth is 101% and 95.2% in assay [8]; 100% and 103% in assay [19]; 95.8% and 105% in [9]; 106% and 95.6% in assay [10]; 95.2% and 103% in [20]; 91.4% and 97.2% in [11]. Moreover, the growth in [12] was 88.7% and 100%; in assay [13] it was 96% and 100%; in assay [14], 102% and 101%; in assay [15], 103% and 64.4%; in [16] it was 89.3% and 107%; in [17] it was 96.8% and 106%.

Consider `CCC1OC(OC)C=CC1=O` (stereo not drawn), for which the growth in [1] is 109%; in assay [2], 113%; in [3], 95%; in [5], 113%; in assay [6] it was 97.1%; in [18], 103%. Besides, the growth is 85% in assay [7]; 103% in [8]; 106% in assay [19]; 129% in assay [9]; 89% in [10]; 94.7% in assay [20]. The growth in assay [11] is 93.4%; in [12], 110%; in [13], 113%; in assay [14] it was 113%; in assay [15], 90.3%; in assay [16], 94.5%.

On to `O=C1c2ccccc2C(=O)c2sc(Nc3ccc(Cl)cc3)nc21`, for which the growth in assay [1] was -68.7% (active); in [2], 92.5%; in assay [3], 33.1%; in assay [5] it was 4.35% (active); in assay [18], 13%; in assay [7], 18.4%. Besides, the growth is -85.8% (active) in assay [8]; -9.35% (active) in [19]; 35.9% in assay [9]; 53.6% in assay [10]; -80.3% (active) in assay [20]; 21.7% in [11]. The growth in assay [12] was 174%; in [13] it was -23.4% (active); in assay [14] it was 75%; in [15], 87.3%; in assay [16], 13.1%; in assay [17] it was 6.68% (active).

In the case of `O=C(/C=C\c1ccccc1)N1c2ccccc2CC1c1c[nH]c2ccccc12` (stereo not drawn), the growth is 55.7% in assay [1]; 21.8% in [2]; 62.4% in [3]; 85.8% in assay [4]; 74.1% in assay [5]; 87.6% in assay [18]. For the same compound, the growth in assay [7] is 48.9%; in [8] it was 67.9%; in assay [9], 61.3%; in [10] it was 66%; in assay [20], 74.3%; in assay [11] it was 40.1%. For the same compound, the growth in assay [12] was 77.8%; in assay [13], 79.4%; in [14], 62.8%; in assay [15], 54.2%; in assay [16], 68.6%; in assay [17], 44.3%.

For the compound `CCCCCCCCCCCCCCNCc1ccccc1`, the growth in [1] was 45.6%; in [2], 26.1%; in assay [3] it was 82.7%; in assay [5] it was 57.6%; in assay [6], 81.7%; in [18], 62.4%. Further, the growth in [7] is 99.1%; in assay [8] it was 53.3%; in assay [19], 82.4%; in assay [9] it was 96.4%; in [10], 93.4%; in assay [20], 79%. The growth in [11] was 62.4%; in [12] it was 103%; in assay [13], 90.9%; in assay [14] it was 82.2%; in assay [15] it was 92.7%; in assay [16], 60.5%. Moreover, the growth in [17] is 56.4%.

`CC(C)(C)c1ccc(O)c(C2CCCCC2)c1`: the growth in assay [1] is 102%; in assay [2] it was 87%; in assay [3], 100%; in assay [4], 122%; in [5], 101%; in assay [6], 95%. For the same compound, the growth in [7] is 96.7%; in assay [8], 104%; in assay [9], 89%; in assay [10], 115%; in [11], 104%; in [12], 92.2%. Also, the growth in assay [13] was 103%; in assay [14] it was 116%; in assay [15] it was 107%; in [16], 47.9%.
